Among the data in PubChem BioAssay AID493221 (Johns Hopkins Ion Channel Center, 2011) are CHT activity remaining % of control (hits give low values) values, retold here.

About 1,700 (71%) of roughly 2,400 compounds were called active.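 Rule for the calls: active = choline transporter activity left, mean of duplicates at 10 µM, below buffer-only control mean minus 3 SD; inactive = the rest.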 So high a share suggests a set chosen from earlier hits. A selection follows.

Sequence of High affinity choline transporter 1 (Homo sapiens) (Q9GZV3 whole entry, looked up): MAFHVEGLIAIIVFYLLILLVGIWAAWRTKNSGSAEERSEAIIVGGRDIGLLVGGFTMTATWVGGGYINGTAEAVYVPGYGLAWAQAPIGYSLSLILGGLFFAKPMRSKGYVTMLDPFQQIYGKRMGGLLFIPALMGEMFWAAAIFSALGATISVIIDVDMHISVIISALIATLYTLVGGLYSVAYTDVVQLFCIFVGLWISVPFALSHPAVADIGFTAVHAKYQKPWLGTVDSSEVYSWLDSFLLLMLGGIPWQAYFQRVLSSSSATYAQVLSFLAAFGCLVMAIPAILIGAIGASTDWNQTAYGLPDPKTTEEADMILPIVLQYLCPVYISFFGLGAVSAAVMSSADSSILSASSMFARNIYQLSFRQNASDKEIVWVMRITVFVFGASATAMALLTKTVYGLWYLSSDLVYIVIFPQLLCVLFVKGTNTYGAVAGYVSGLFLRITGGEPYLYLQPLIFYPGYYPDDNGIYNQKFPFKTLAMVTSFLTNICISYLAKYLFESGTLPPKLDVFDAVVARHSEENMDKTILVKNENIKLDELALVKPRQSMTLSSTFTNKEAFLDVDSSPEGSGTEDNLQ

The experiment has as its target High affinity choline transporter 1 (Homo sapiens) (UniProt Q9GZV3). The experiment can be described thus: human choline transporter blockers – cell-based, membrane potential dye, duplicate, confirmation (AID 493221). To be noted: CHT-expressing cells, at 10 µM, LV-to-AA substituted CHT, HEK293 cells.
In the case of `Cc1nc2ccccn2c1P(=S)(N1CCCCC1)N1CCCCC1`, the CHT activity remaining % of control (hits give low values) was 61.1% (active).

In the case of `COc1ccccc1N1CCN(C(CNC(=O)Oc2ccccc2)c2cccnc2)CC1` (stereo not drawn), the CHT activity remaining % of control (hits give low values) result is “inactive”.

On to `C[N+]1(C)CCOC(O)(c2ccc(-c3ccc(C4(O)C[N+](C)(C)CCO4)cc3)cc2)C1` (stereo not drawn), for which the CHT activity remaining % of control (hits give low values) was 4.79% (active).
